Measured values taken from PubChem BioAssay (NCATS).
Where “and” joins values, the source holds several entries; their conditions need not be identical. Equal values may be shown once. Results filed as inconclusive are left out. Where a structure was tested more than once in an assay, its records may differ in their call. Calls of active or inactive are those of the source. Unless noted, calls follow the shape of the dose curve; as a rule, active = well fitted curve in either direction with a large enough effect (not every such curve was filed as active); inconclusive = small, poorly fitted or top-dose-only effect, or another doubt; inactive = flat fitted curve, though single readings scatter.

Legend:
[1] = AP1 Signaling Pathway (AID 357); conditions: ME-180 AP-1-bla reporter, EGF-induced, beta-lactamase ratio, 5 h;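 also: ME-180 reporter cells stimulated with EGF at its EC50 level; % is scaled to controls: 0 for no effect and ±100 for the full control effect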
Summary of the method: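 First, ME-180 AP-1-bla cells were cultured overnight at 37 °C in low-serum Opti-MEM. Next, titrated compounds with EC50 EGF were incubated 5 hours. Finally, CCF4 was added for 2.5 hours and the 460/530 nm ratio recorded.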

[2] = target: Cytochrome P450 1A2 (Homo sapiens) (UniProt P05177); assay: p450-cyp1a2 (AID 410; calls by dose curve; also: potency is read from the fitted curve at half-maximal effect;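 as to activity change, negative = inhibition: -100% = full effect of reference inhibitor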); conditions: recombinant CYP1A2, luciferin-ME demethylation, luminescence; series mostly up to 57 µM
Summary of the method: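 Luminescent demethylation readout: Luciferin-ME (100uM, equal to Km) turned over by 20nM CYP1A2 for 60 min at room temperature after NADPH regeneration addition, following 10 min compound preincubation. Normalization used 57 uM furafylline as full inhibition.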

[3] = Cell Viability - BJ (AID 421; calls by dose curve;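 also: potency is read from the fitted curve at half-maximal effect; cells exposed to compound for 40 hours at 37 °C before readout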); conditions: BJ fibroblast viability, qHTS
Summary of the method: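 Normal human BJ foreskin fibroblasts, 1500/well in complete medium, treated 40 hr at 37 °C. Cellular ATP by CellTiter-Glo luminescence; normalized to DMSO and 100 uM tamoxifen, AC50 from Hill fit.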

[4] = Cell Viability - Jurkat (AID 426;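 active = dose-dependent loss of cell ATP signal giving a full or clear fitted curve, ranked by lower potency value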; also: potency is read from the fitted curve at half-maximal effect); conditions: qHTS
Summary of the method: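 Cytotoxicity taken as drop in cellular ATP (CellTiter-Glo luminescence, 20 min room temperature) after 40 hr, 37C treatment of 5000 Jurkat Clone E6-1 cells per well; concentration-response fitted with Hill equation for AC50.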

[5] = Cell Viability - Hek293 (AID 427;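 active = compounds whose dose-response curve shows a full or clear partial loss of cell viability, called from curve shape rather than a numeric limit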;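 also: potency is read from the fitted curve at half-maximal effect; cells exposed to compound for 40 hours at 37 °C before reading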); conditions: qHTS
Summary of the method: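 HEK293 cells in complete medium were exposed to compound for 40 hr at 37 °C, then cellular ATP was read by CellTiter-Glo luminescence. Data were normalized to DMSO (basal) and 100 uM tamoxifen (100% inhibition), and AC50 came from Hill fits.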

[6] = Cell Viability - HepG2 (AID 433; calls by dose curve;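 also: potency is read from the fitted curve at half-maximal effect; potency for ATP loss meaning cytotoxicity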); conditions: qHTS
Summary of the method: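 Cytotoxicity read as ATP loss (CellTiter-Glo luminescence) after 40 hr compound exposure of HepG2, 1500 cells/well, 37 °C. AC50 by Hill equation; 0% set by DMSO, 100% inhibition by 100 uM tamoxifen.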

[7] = Cell Viability - MRC5 (AID 434; calls by dose curve;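 also: potency is read from the fitted curve at half-maximal effect; potency reflects cytotoxicity seen as loss of intracellular ATP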); conditions: MRC5 lung fibroblast viability, qHTS
Summary of the method: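 AC50 values come from Hill-equation fits of intracellular ATP loss, measured by CellTiter-Glo luminescence. Normal lung fibroblasts (MRC5) had 40 hr compound treatment at 37 C, normalized between DMSO and 100 uM tamoxifen.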

[8] = Cell Viability - SK-N-SH (AID 435; calls by dose curve; also: potency is read from the fitted curve at half-maximal effect); conditions: SK-N-SH neuroblastoma cell viability qHTS
Summary of the method: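 qHTS cytotoxicity: CellTiter-Glo ATP luminescence after 40 h compound exposure of human neuroblastoma SK-N-SH cells at 37 °C. AC50 derived by Hill-equation fitting, with DMSO as basal and 100 uM tamoxifen as full inhibition.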

[9] = NFAT Signaling Pathway (AID 444); conditions: Jurkat NFAT-bla M1, carbachol, beta-lactamase ratio, 5 h; at 38 µM (top of the series) unless noted;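 also: carbachol stimulus at about its EC50 of 1 µM final; % is scaled to controls: 0 for no effect and ±100 for the full control effect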
Summary of the method: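 Read-out: CCF4 FRET ratio (460 nm/530 nm) after 1 h RT dye loading, used for %activity and AC50 from titration series. Cells: Jurkat NFAT-β-lactamase/M1 line, treated with compound plus 1 uM carbachol for 5 h, 37 °C.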

[10] = Stat Signaling Pathway (AID 446); conditions: ME-180 (cervical carcinoma) SIE beta-lactamase reporter, IL-6 stimulated, 5 h; at 38 µM (top of the series) unless noted;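 also: ME-180 cervical cancer cells given 40 pM IL-6 alongside compound; SIE-controlled beta-lactamase reporter measured as 460/530 nm FRET emission ratio; % is scaled to controls: 0 for no effect and ±100 for the full control effect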
Summary of the method: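 Normalization used AC90 stimulation (300 pM IL-6) and AC90 inhibition (125 nM pan-JAK inhibitor at 40 pM IL-6). The underlying signal is SIE-driven beta-lactamase in ME-180 cells after 5 h IL-6 exposure with compound.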

[11] = target: Glucocorticoid receptor (Homo sapiens) (UniProt P04150); assay: GR-GFP Redistribution (AID 450;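 active = compounds whose dose series gives a full or clear partial fitted curve of increased nuclear translocation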; also: potency is read from the fitted curve at half-maximal effect); conditions: U2OS GR-GFP nuclear translocation, laser cytometry, 2 h
[12] = target: Glucocorticoid receptor (Homo sapiens) (UniProt P04150); assay: GR-EFC Redistribution (AID 451; calls by dose curve; also: potency is read from the fitted curve at half-maximal effect); conditions: CHO-K1 GR-EFC translocation, beta-gal luminescence, 2 h
Summary of the method: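 Translocation of GR-ED fusion to nuclear EA restores b-gal, read by luminescence after 1 h room-temperature detection. Engineered CHO-K1 biosensor cells, 1,000/well, exposed 2 h at 37 C to titrations up to 46 uM final.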

[13] = target: Mitogen-activated protein kinase 10 (Mus musculus) (UniProt Q61831); assay: JNK3 AlphaScreen Assay (AID 530); conditions: JNK3 lysate, c-Jun phosphorylation; series mostly up to 57.1 µM;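 also: kinase came from lysate of stimulated human HepG2 cells; signal reports phosphorylation of biotinylated GST-cJun 1-79 at Ser73 with 10 µM ATP; % is scaled to controls: 0 for no effect and ±100 for the full control effect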
Summary of the method: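 qHTS titrations with 15 min compound pre-incubation before adding ATP (10 uM final). Read-out: AlphaScreen of Ser73-phosphorylated biotin-GST-cJun using HepG2 lysate JNK3 activated by IL-1β and TNFα.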

[14] = Cell Viability - N2a (AID 540; active = well fitted curve in the direction sought with a large enough effect; an effect the other way counts as inactive or inconclusive;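 also: plate controls were DMSO alone for no effect and tamoxifen control for full effect; nearly all actives have a fitted effect of over 45% in size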); conditions: N2a mouse neuroblastoma cell viability; series mostly up to 92.2 µM
Summary of the method: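 CellTiter-Glo ATP luminescence, read 20 min after reagent at room temperature, reported viability following 40 h compound treatment at 37 °C. N2a mouse neuroblastoma cells seeded 1500/well; Hill equation gave AC50.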

[15] = Cell Viability - NIH 3T3 (AID 541; active = well fitted curve in the direction sought with a large enough effect; an effect the other way counts as inactive or inconclusive;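 also: plate controls were DMSO alone for no effect and tamoxifen positive control for full effect; nearly all actives have a fitted effect of over 25% in size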); conditions: NIH 3T3 cell viability, qHTS; series mostly up to 92.2 µM
Summary of the method: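 Intracellular ATP (CellTiter-Glo luminescence, 20 min at room temperature) measured after 40 hr compound exposure at 37 °C of 1000 NIH 3T3 mouse fibroblasts/well in complete medium; AC50 derived by Hill-equation modelling of qHTS concentration-response curves.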

[16] = Cell Viability - HUV-EC-C (AID 542; active = well fitted curve in the direction sought with a large enough effect; an effect the other way counts as inactive or inconclusive; also: % is scaled to controls: 0 for no effect and ±100 for the full control effect; nearly all actives have a fitted effect of over 35% in size); conditions: HUV-EC-C endothelial cell viability, qHTS; series mostly up to 92.2 µM
Summary of the method: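 CellTiter-Glo luminescence measured ATP loss in HUV-EC-C cells (1000/well) after 40 hr compound exposure at 37 °C, in complete culture medium. Concentration-response data were Hill-fitted to give AC50.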

[17] = Cell Viability - H-4-II-E (AID 543; active = well fitted curve in the direction sought with a large enough effect; an effect the other way counts as inactive or inconclusive; also: % is scaled to controls: 0 for no effect and ±100 for the full control effect; nearly all actives have a fitted effect of over 35% in size); conditions: H-4-II-E rat hepatoma viability; series mostly up to 92.2 µM
Summary of the method: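 CellTiter-Glo luminescence (intracellular ATP) measured after 40 h compound exposure at 37 °C in H-4-II-E rat hepatoma cells seeded at 1500/well. Values are AC50s fitted with the standard Hill equation.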

[18] = Cell Viability - SH-SY5Y (AID 544; active = well fitted curve in the direction sought with a large enough effect; an effect the other way counts as inactive or inconclusive;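 also: 0% = DMSO alone and -100% = 100 µM tamoxifen; nearly all actives have a fitted effect of over 55% in size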); conditions: SH-SY5Y neuroblastoma cell viability; series mostly up to 92.2 µM
Summary of the method: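 Cytotoxicity measured via ATP-dependent luciferase luminescence (CellTiter-Glo) following 40 h, 37 °C exposure of 1500 SH-SY5Y cells per well. Concentration-response data were fitted with the standard Hill equation to give AC50.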

[19] = Cell Viability - Renal Proximal Tubule (AID 545; active = well fitted curve in the direction sought with a large enough effect; an effect the other way counts as inactive or inconclusive;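 also: 0% = DMSO only and -100% = 100 µM tamoxifen; nearly all actives have a fitted effect of over 40% in size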); conditions: renal proximal tubule cells viability, primary cells of rat origin; series mostly up to 91.7 µM
Summary of the method: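 Viability taken as intracellular ATP (CellTiter-Glo luminescence) after 40 hr, 37 °C compound treatment of primary proximal tubule cells from rat kidney, 1000 cells/well; Hill-equation fits of qHTS concentration-response data gave AC50.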

[20] = at 38 µM (top of the series) unless noted

Sequence of Cytochrome P450 1A2 (Homo sapiens) (P05177 whole entry, looked up): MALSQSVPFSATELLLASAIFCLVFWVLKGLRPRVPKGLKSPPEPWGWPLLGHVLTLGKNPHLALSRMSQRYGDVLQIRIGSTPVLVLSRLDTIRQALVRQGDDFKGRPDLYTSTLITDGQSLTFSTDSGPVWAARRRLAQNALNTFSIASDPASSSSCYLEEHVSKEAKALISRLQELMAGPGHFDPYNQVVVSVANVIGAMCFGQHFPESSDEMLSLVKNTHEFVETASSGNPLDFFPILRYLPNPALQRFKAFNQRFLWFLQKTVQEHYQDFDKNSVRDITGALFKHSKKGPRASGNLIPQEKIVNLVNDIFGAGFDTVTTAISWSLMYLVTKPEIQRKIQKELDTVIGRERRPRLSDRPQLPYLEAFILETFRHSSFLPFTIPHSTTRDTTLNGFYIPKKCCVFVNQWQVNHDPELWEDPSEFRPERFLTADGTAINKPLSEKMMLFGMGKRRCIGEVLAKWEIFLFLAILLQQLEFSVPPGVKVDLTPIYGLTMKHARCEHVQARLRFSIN
Sequence of Glucocorticoid receptor (Homo sapiens) (P04150 whole entry, looked up, the tested form may be a part): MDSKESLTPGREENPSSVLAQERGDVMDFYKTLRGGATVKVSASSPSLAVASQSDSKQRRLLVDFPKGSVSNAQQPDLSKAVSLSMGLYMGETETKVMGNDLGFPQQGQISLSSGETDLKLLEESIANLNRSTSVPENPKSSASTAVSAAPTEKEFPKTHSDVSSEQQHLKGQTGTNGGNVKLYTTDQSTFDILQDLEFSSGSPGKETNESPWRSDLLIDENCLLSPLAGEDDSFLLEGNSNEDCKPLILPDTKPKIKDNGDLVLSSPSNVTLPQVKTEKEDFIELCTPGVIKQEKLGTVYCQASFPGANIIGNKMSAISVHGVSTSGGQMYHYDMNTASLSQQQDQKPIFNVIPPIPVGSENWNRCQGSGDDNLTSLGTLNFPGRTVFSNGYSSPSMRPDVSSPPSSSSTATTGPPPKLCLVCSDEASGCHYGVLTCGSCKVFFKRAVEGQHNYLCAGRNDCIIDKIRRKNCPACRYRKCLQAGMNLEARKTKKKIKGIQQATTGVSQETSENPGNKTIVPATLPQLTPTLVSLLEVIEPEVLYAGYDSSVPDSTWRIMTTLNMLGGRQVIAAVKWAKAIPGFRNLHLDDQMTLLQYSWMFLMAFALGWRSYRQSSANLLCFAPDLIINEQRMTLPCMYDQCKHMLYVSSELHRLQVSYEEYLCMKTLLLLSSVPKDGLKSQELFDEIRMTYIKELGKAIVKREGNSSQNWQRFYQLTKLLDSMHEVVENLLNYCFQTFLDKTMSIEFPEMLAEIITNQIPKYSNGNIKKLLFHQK

NC(=O)c1ccccc1
activity change, negative = inhibition [1, 20]: -2.04% (inactive) | Potency [2]: inactive | Potency [3]: > 92 µM (inactive) | Potency [4]: > 92 µM (inactive) | Potency [5]: > 92 µM (inactive) | Potency [6]: > 92 µM (inactive) | Potency [7]: > 92 µM (inactive) | Potency [8]: > 92 µM (inactive) | activity change, negative = inhibition [9]: 20.6% (inactive) | activity, negative = inhibition [10]: -35.6% (inactive) | Potency [11]: > 46 µM (inactive) | Potency [12]: > 46 µM (inactive) | outcome [13]: inactive | outcome [14]: inactive | outcome [15]: inactive | outcome [16]: inactive | outcome [17]: inactive | outcome [18]: inactive | outcome [19]: inactive

CCC(=O)N1CCN(C(=O)c2ccccc2)CC1
activity change, negative = inhibition [1, 20]: -5.7% (inactive) | Potency [2]: inactive | activity change, negative = inhibition [9]: 3.73% (inactive) | activity, negative = inhibition [10]: 2.58% (inactive) | Potency [11]: > 46 µM (inactive) | Potency [12]: > 46 µM (inactive) | outcome [13]: inactive

O=c1[nH]ccc2c(O)cccc12
activity change, negative = inhibition [1, 20]: -7.94% (inactive) | Potency [2]: 15.8 µM (active) | activity change, negative = inhibition [9]: -6.89% (inactive) | activity, negative = inhibition [10]: -2.82% (inactive) | Potency [11]: > 46 µM (inactive) | Potency [12]: > 46 µM (inactive)

CCN(CC)CCOC(=O)c1cc(Cl)c(N)cc1OC
activity change, negative = inhibition [1, 20]: 11.7% (inactive) | Potency [2]: 12.6 µM (active) | activity change, negative = inhibition [9]: -3.84% (inactive) | activity, negative = inhibition [10]: -0.802% (inactive) | Potency [11]: > 46 µM (inactive) | Potency [12]: > 46 µM (inactive) | outcome [13]: inactive

C[C@H](O)C(=O)C1=Nc2c(nc(N)[nH]c2=O)NC1
activity change, negative = inhibition [1, 20]: 12.2% (inactive) | Potency [2]: inactive | activity change, negative = inhibition [9]: -2.7% (inactive) | activity, negative = inhibition [10]: -2.31% (inactive) | Potency [11]: > 46 µM (inactive) | Potency [12]: > 46 µM (inactive) | outcome [13]: inactive

Cc1cccc(C(=O)NCN2CCN(c3ccccc3C#N)CC2)c1
activity change, negative = inhibition [1, 20]: -12.1% (inactive) | Potency [2]: 15.8 µM (active) and 20 µM (active) | activity change, negative = inhibition [9]: -27.4% (inactive) | activity, negative = inhibition [10]: -3.73% (inactive) | Potency [11]: > 46 µM (inactive) | Potency [12]: > 46 µM (inactive) | outcome [13]: inactive

NS(=O)(=O)c1cccc2c1c([N+](=O)[O-])cc1nc(O)c(O)nc12
activity change, negative = inhibition [1, 20]: 7.91% (inactive) | Potency [2]: 25.1 µM (active) and inactive | activity change, negative = inhibition [9]: 5.62% (inactive) | activity, negative = inhibition [10]: -3.69% (inactive) | Potency [11]: > 46 µM (inactive) | Potency [12]: > 46 µM (inactive) | outcome [13]: inactive

C[C@H](NC(=O)/C(C#N)=C/c1ccc(O)c(O)c1)c1ccccc1
activity change, negative = inhibition [1, 20]: -18.9% (inactive) and -19.7% (inactive) | Potency [2]: 31.6 µM (active) and 15.8 µM (active) | activity change, negative = inhibition [9]: -20.6% (inactive) and -13.5% (inactive) | activity, negative = inhibition [10]: -15.4% (inactive) | Potency [11]: > 46 µM (inactive) | Potency [12]: > 46 µM (inactive)

CC(C)Cn1c(=O)n(C)c(=O)c2[nH]cnc21
activity change, negative = inhibition [1, 20]: 0.858% (inactive) | Potency [2]: 20 µM (active) | activity change, negative = inhibition [9]: -7.31% (inactive) | activity, negative = inhibition [10]: -25.6% (inactive) | Potency [11]: > 46 µM (inactive) | Potency [12]: > 46 µM (inactive) | outcome [13]: inactive

Cn1c(=O)[nH]c2ncn(C)c2c1=O
activity change, negative = inhibition [1, 20]: 0.808% (inactive) | Potency [2]: inactive | activity change, negative = inhibition [9]: -1.89% (inactive) | activity, negative = inhibition [10]: 3.46% (inactive) | Potency [11]: > 46 µM (inactive) | Potency [12]: > 46 µM (inactive) | outcome [13]: inactive

CSC(=N)N
activity change, negative = inhibition [1, 20]: -0.186% (inactive) | Potency [2]: inactive

COc1ccc(CCN(C)CCc2ccc(OC)c(OC)c2)cc1OC
activity change, negative = inhibition [1, 20]: 10.7% (inactive) | Potency [2]: inactive | activity change, negative = inhibition [9]: -20.2% (inactive) | activity, negative = inhibition [10]: -14.4% (inactive) | Potency [11]: > 46 µM (inactive) | Potency [12]: > 46 µM (inactive)

O=[N+]([O-])c1cccc2cn[nH]c12
activity change, negative = inhibition ([1]; at 17.2 µM (top of the series)): -15.6% (inactive) | activity change, negative = inhibition ([1]; at 38 µM (top of the series)): 0.682% (inactive) | Potency [2]: 12.6 µM (active) and 2.51 µM (active) | Potency [11]: > 46 µM (inactive) and > 20.6 µM (inactive) | Potency [12]: > 46 µM (inactive) | outcome [13]: inactive

CC(C)(CO)Cc1cc(C(C)(C)C)c(O)c(C(C)(C)C)c1
activity change, negative = inhibition [1, 20]: 4.82% (inactive) | Potency [2]: 31.6 µM (active) and 25.1 µM (active) | activity change, negative = inhibition [9]: -10.6% (inactive) | activity, negative = inhibition [10]: -24.1% (inactive) | Potency [11]: > 46 µM (inactive) | Potency [12]: > 46 µM (inactive) | outcome [13]: inactive

N=C(N)c1ccc(N)cc1
activity change, negative = inhibition [1, 20]: 6.35% (inactive) | Potency [2]: inactive | activity change, negative = inhibition [9]: 5.12% (inactive) | activity, negative = inhibition [10]: -11.4% (inactive) | Potency [11]: > 46 µM (inactive) | Potency [12]: > 46 µM (inactive) | outcome [13]: inactive

Cc1nc(N=Nc2ccc(S(=O)(=O)O)cc2S(=O)(=O)O)c(COP(=O)(O)O)c(C=O)c1O
activity change, negative = inhibition [1, 20]: -10.9% (inactive) | Potency [2]: inactive | activity change, negative = inhibition [9]: 2.46% (inactive) | activity, negative = inhibition [10]: 5.69% (inactive) | Potency [11]: > 46 µM (inactive) | Potency [12]: > 46 µM (inactive)
